Assay results: PubChem BioAssay AID1851 (National Center for Advancing Translational Sciences (NCATS), 2009)
Screen size: about 16,000 compounds; about 5,700 (36%) were called active. Inconclusive results (about 24%) are left out. The call rests on the fitted dose curve; in most records, active means well fitted curve in the direction sought with a large enough effect; inconclusive means small, poorly fitted or top-dose-only effect, or effect the other way; inactive means no such curve, though single readings can be large or run the other way. The list shows a part of the results.

These compounds were tested against Cytochrome P450 1A2 (Homo sapiens) (UniProt P05177) (assay: Cytochrome panel assay with activity outcomes). Settings: recombinant CYP, pro-luciferin dealkylation, luminescence, p450-cyp1a2; series mostly up to 57.1 µM; activity, negative = inhibition: at the top concentration.
On the % scale 0 is the no-effect control and ±100 the full control effect.

Sequence of Cytochrome P450 1A2 (Homo sapiens) (P05177 whole entry, looked up): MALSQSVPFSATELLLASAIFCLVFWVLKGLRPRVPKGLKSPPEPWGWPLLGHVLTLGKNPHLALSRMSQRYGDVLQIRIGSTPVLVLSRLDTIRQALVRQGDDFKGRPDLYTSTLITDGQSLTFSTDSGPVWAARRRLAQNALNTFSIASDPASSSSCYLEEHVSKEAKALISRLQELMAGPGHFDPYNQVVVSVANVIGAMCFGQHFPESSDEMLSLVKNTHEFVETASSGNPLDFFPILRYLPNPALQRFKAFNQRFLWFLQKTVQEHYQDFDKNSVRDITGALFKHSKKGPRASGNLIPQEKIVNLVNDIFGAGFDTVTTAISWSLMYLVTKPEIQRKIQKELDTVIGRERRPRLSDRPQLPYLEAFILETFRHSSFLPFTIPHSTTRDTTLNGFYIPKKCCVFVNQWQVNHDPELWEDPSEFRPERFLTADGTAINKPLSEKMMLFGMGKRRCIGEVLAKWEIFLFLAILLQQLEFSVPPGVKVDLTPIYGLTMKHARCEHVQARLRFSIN

AC50, active:
FC(F)(F)c1ccccc1-c1nccc(NCc2ccccc2)n1 12.6 µM
CCCn1c(N)c(C(=O)CSc2nc(C)cs2)c(=O)n(C)c1=O 15.8 µM
N/C(=N\OC(=O)c1cc(-c2ccccc2)nc2ccccc12)c1ccc(Cl)cc1 11.2 µM
Fc1ccc(Nc2ncncc2-c2ccoc2)cc1 0.316 µM
c1ccc2c(NCCN3CCOCC3)nc(-c3ccoc3)nc2c1 5.01 µM
COc1ccc(C(=O)n2nc(-c3ccccc3)nc2SC)cc1 0.562 µM
O=S(=O)(c1ccccc1)c1cnn2c(C(F)(F)F)cc(-c3ccc(F)cc3)nc12 0.794 µM
COc1ccc(-n2c(=O)c(C)nc3cnc(Nc4cccc(OC)c4)nc32)cc1 15.8 µM
CCCn1c(-c2cccs2)nc2nc3ccccc3nc21 1.78 µM
CNc1cc(OC)c(C(=O)N[C@@H]2CCN(Cc3ccccc3)[C@H]2C)cc1Cl 31.6 µM
Cc1cccc(Cn2cnc3c(NS(C)(=O)=O)c(C)c(C)cc32)c1 3.16 µM
COc1ccc(C(=O)/C=C(/C)N(C)C)cc1 3.55 µM
O=C(COc1ccc(Br)cc1)Nc1ccc([N+](=O)[O-])cn1 2 µM

activity, negative = inhibition, inactive:
COc1ccc(-c2cc(C(=O)Nc3cnn(Cc4ccccc4C)c3)no2)cc1OC -15.7%
O=C(NNC(=O)c1ccccc1-n1cccc1)c1ccccc1 -15%
COc1ccc(NC(=O)N2CCCC3(CCN(C(=O)c4csnn4)CC3)C2)cc1 -11.7%
O=C(O)/C=C1\NC(=O)c2ccccc21 8.34%
CO/N=C\[C@@H](OC)[C@H](C)/C=C\CC(=O)OC -3.46% [at 11.4 µM]
CN1CCc2c(cc(O)c(O)c2Cl)[C@H](c2cccc(Cl)c2)C1 -4.23%
COc1ccccc1-c1c(C(F)(F)F)oc2cc(OC(=O)c3cccc([N+](=O)[O-])c3C)ccc2c1=O -23.6%
N#Cc1c[nH]n2c(=O)c3c(nc12)CCCC3 -18.5%
CC(=O)OC[C@H]1O[C@@H](O/N=C(\C)CCN2CCCCc3nc(C)c(C)cc32)[C@H](OC(C)=O)[C@@H](OC(C)=O)[C@H]1OC(C)=O -3.61% [at 11.4 µM]
NC(=O)c1ccc(C2SCC(=O)N2Cc2ccccc2)cc1 (stereo not drawn) -13.7%
CC(C)NC(=O)N1CC[C@@]2(CCCN(C(=O)c3csnn3)C2)C1 -3.33%
COC(=O)C/C=C1\c2ccccc2[C@H](OC)[C@H]1C -6.47% [at 11.4 µM]
N[C@@H](C(=O)O)c1ccc(O)c(C(=O)O)c1 -18.9%
CC1CCC(C(=O)O)([C@H](Br)C(=O)O)CC1 (stereo partly drawn) -8.77% [at 11.4 µM]
Cc1nn(Cc2ccccc2Cl)c(C)c1NC(=O)CCCn1nc(C)c([N+](=O)[O-])c1C 17.7%
